# TRPML1 blocker: human mucolipin-1 channel inhibition; 390,000 tested, 0.02% active; TRPML1-inducible cells, Ca2+ dye fluorescence, FDSS; hits give low values; inhibition of EC80 agonist-evoked calcium signal; Q9GZU1; activity change, negative = inhibition, % (no concentration beside the values); in the data active = activity change below about -50%; inconclusive = between about -30% and that limit;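 also: stimulus is agonist 54-4 at its EC80 concentration; % is scaled to controls: 0 for no effect and ±100 for the full control effect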
#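 TRPML1-DL cells, Tet-induced overnight (~16 h, 37 °C) at 1,500 cells/well, were loaded with Ca8 no-wash dye plus quencher for 45-90 min at room temperature. Compounds were pinned during FDSS kinetic reading; agonist 54-4 at EC80 (4 uM final) then added.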
# TRHR enhancer: TRH receptor (human) allosteric enhancement; 360,000 tested, 0.66% active; P34981; AID 493056; enhancement, % at 2 µM; TRHR cells, fluo-8 calcium fluorescence, EC20 TRH enhancement; in the data active = enhancement above about 30%; also: 0% is about no effect
# Target sequence (P34981 whole entry, looked up): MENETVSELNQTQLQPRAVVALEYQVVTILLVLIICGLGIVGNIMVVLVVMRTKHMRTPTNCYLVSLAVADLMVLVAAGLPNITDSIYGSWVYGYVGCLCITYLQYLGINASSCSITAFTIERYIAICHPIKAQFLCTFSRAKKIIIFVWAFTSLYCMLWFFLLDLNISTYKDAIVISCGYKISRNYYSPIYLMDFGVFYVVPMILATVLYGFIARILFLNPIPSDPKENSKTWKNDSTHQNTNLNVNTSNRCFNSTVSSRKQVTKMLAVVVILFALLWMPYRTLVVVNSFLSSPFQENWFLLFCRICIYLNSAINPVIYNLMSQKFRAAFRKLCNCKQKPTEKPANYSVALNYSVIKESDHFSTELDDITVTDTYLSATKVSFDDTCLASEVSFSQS
#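 Enhancer read-out: after compound pinning and an initial kinetic agonist-mode read, an EC20 of TRH (10 nM final) was injected and fluo-8 calcium signal (Ex 480/Em 530) followed at 1 s/cycle for 100 cycles in TRHR-expressing cells.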
# TRPML1 agonist: agonists of human TRPML1 channel; Q9GZU1; TRPML1-expressing cells, Ca2+ dye fluorescence, FDSS; activation, % (test concentration not listed); 410,000 tested, 0.12% active; AID 624414; in the data active = activation above about 50%; inconclusive = mostly about 30% to 49%; also: 0% is about no effect
#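 Calcium fluorescence on an FDSS kinetic reader gave the read-out. Tet-induced TRPML1-DL cells were plated overnight, dye-loaded (Ca8 with quencher, 45-90 min, room temperature, dark), then read 110 s after compound addition, and again 110 s after 4uM final 54-4 (EC80).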
# TRHR ag: TRH receptor (human) agonism | P34981 | TRHR cells, calcium flux fluo-8, FDSS agonist mode | activation, % at 2 µM | 360,000 tested, 0.18% active | AID 493084; in the data active = activation above about 30%; also: 0% is about no effect
#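 In this calcium-flux screen, cells bearing human TRHR are dye-loaded with fluo-8, baselined for 10 cycles, then exposed to library compounds; positive kinetic calcium responses during the agonist phase mark hits, with TRH as control.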
# * marks the source's active call; other numbers are inactive results; u = inconclusive; x = no result shown; ! = not confirmed by another sample. Rows were chosen to be rich in hits. Some 0.81% of all compounds tested hit in one or more screens of this group.
SMILES,TRPML1 blocker,TRHR enhancer,TRPML1 agonist,TRHR ag
CN(/N=C/c1ccc(-c2ccc([N+](=O)[O-])cc2)o1)c1ccccc1,-1,1,21,37*
c1ccc(Nc2c(-c3ccco3)nc3ccccn23)cc1,-7,-1,5,-1
N#CN1CCC(NC(=O)c2ccc(C(F)(F)F)cc2)CC1,x,2,x,-1
Cc1cc(NS(=O)(=O)c2ccc(NS(=O)(=O)c3ccc(Br)cc3)cc2)no1,-11,33*,0,0
Cc1cc(Cl)ccc1OCC(=O)NC(=S)Nc1ccccc1N1CCOCC1,23,6,0,1
Cc1cccnc1NC(=O)CNC(=O)COc1ccccc1,-4,33*,0,0
COc1cc2c(NC3CCN(C)CC3)nc(N3CCN(C)CC3)nc2cc1OCCCN(C)C,x,x,-1,x
CC1CCN(c2ccc3c(c2)S(=O)(=O)c2cccc(C(=O)NCc4ccc(F)cc4)c2C3=O)CC1,-13,7,u,78*
N#CC(C#N)=C1C=C2C=C(N3CCCCCC3)CCC2CC1 (stereo not given),-16,-15,100*,205*
[O-][N+](=NC1C=Cc2ccccc21)C1C=Cc2ccccc21 (stereo not given),x,x,0,x
COc1ccc(Cc2nc3ccc(C(=O)N(C)Cc4cc(C)[nH]n4)cc3o2)cc1OC,-2,2,-1,0
COc1ccc(NC(=O)c2cn3c4c(ccc(Cl)c4c2=O)OC(C)C3)cc1OC (stereo not given),3,50*,1,-1
CCN1CCN(C2=CC3=CC(=C(C#N)C#N)CCC3CC2)CC1 (stereo not given),-7,-22,96*,235*
O=C(Nc1cccc(Cl)c1)Nc1ccon1,11,39*,3,1
O=C(NCCCn1ccnc1)c1cccc(S(=O)(=O)Nc2ccc(F)cc2)c1,-9,-1,1,0
Cc1ccc(N2C(=O)C(F)(F)C2c2ccccc2)cc1 (stereo not given),-20,-5,63*,1
Cc1ccc(CC(NC(=O)c2ccccc2)C(=O)NC(CC(C)C)C(=O)O)cc1 (stereo not given),-2,-7,-1,0
COc1ccc(OC)c(/C=C2/Sc3ccccc3C2=O)c1,-12,3,54*,66*
O=C(CN1CCCC1)N1c2ccccc2Sc2ccc(C(F)(F)F)cc21,-11,-2,0,1
CC(C)OC(=O)CC(=O)c1sc2nc3c(cc2c1N)CN(C)CC3,-10,38*,0,0
N/C(=C\c1ccccc1)c1ccncc1,x,x,6,x
COCCOc1ccc(C(F)(F)F)cc1NC(=O)COC(=O)c1c(C)noc1C,22,34*,1,-1
COc1ccc(S(=O)(=O)N2CCN(c3ccccc3F)CC2)cc1-c1noc(C)n1,-17,-7,2,74*
c1coc(-c2nc3cc4ccccc4cc3nc2-c2ccco2)c1,10,1,2,0
CCN1CCCC1CNC(=O)Cn1nc(C)n2c(cc3cc(F)ccc32)c1=O (stereo not given),4,35*,0,1
SMILES,TRPML1 blocker,TRHR enhancer,TRPML1 agonist,TRHR ag
O=[N+]([O-])c1cccc(P(=O)(O)c2cccc([N+](=O)[O-])c2)c1,9,31*,1,1
CCN1CCN(S(=O)(=O)c2ccc(Cl)c(C(=O)Nc3ccccc3N3CCCCC3)c2)CC1,-16,-2,100*,0
COc1ccc(-n2cnc3cc(NCc4ccccn4)ccc32)cc1,21,8,2,-1
Cc1ccc(C)n1C1CCS(=O)(=O)C1 (stereo not given),-7,-2,0,0
O=C1[C@H](Cc2ccccc2)NC/C=C\C[C@H](c2ccc(Cl)cc2)N1Cc1ccc(Cl)cc1,x,x,1,x
C=C1NN(Cc2ccccc2)C(=O)N1c1ccc(OC)cc1,x,x,-1,x
COc1ccc(/C=C2\SC(=S)N(C(C)C(=O)NC3C=CS(=O)(=O)C3)C2=O)cc1 (stereo not given),u,-5,2,0
CCCCCCCCCCCCCCCC[n+]1ccc(C)cc1,x,x,6,x
N#Cc1nc(NCC(F)F)c2ncn(-c3cccc(Cl)c3)c2n1,x,0,x,0
FC(F)(F)c1cccc(Nc2c3c(nc4ccc(Cl)cc24)CCC3)c1,4,-6,0,2
COc1cc2nc(/C=C/c3ccc(N(C)C)cc3)sc2cc1SC,-12,6,120*,85*
O=C(Nc1c[nH]c2c(Cl)cccc2c1=O)N1CCN(c2ccccn2)CC1,-5,31*,0,-1
O=C(C[N+]1(CCc2ccccc2)CCOCC1)c1ccccc1,x,x,0,x
Cc1cccc(S(=O)(=O)c2cn(C)c3cc(N4CCN(c5ccccc5)CC4)c(F)cc3c2=O)c1,1,32*,2,0
CCC(=O)NC(c1ccc(C)cc1)c1cc(Cl)c2cccnc2c1O (stereo not given),x,-9,x,4
COc1ccccc1N1CCN(c2ncnc3c2c(-c2ccccc2)cn3-c2cccc(Cl)c2)CC1,14,1,20,0
O=C(COc1ccc(F)cc1Br)Nc1ccccc1N1CCOCC1,-10,-2,71*,2
Cc1cccn2c(=O)c(C=Nc3ccc(Cl)cc3)c(NCCO)nc12,35,7,1,0
O=C(COc1ccc(C(=S)N2CCOCC2)cc1Cl)Nc1ccccc1Cl,40,34*,-1,1
COc1ccc(OC)c(C(=O)NC(CC(N)=O)c2ccc(NCc3ccc(F)c(F)c3)c([N+](=O)[O-])c2)c1 (stereo not given),59,36*,0,0
Cc1c(NC(=O)c2cc(-c3ccc(Cl)cc3)on2)c(=O)n(-c2ccccc2)n1C,9,30*!,-1,-1
CN(C)C(=O)N1CCC(C(=O)NCc2ccccc2)CC1,-3,34*,0,0
Cc1cc2c(cc1C)N[C@]1(C[C@H]3CCCC(=O)N4CC[C@@H](C1)[C@@H]34)C(=NC1CCCCC1)N2,x,x,-1,x
Nc1c(C(=O)Nc2cccc(Cl)c2)sc2nc3c(cc12)CN(Cc1ccccc1)CC3,20,33*,3,0
CNc1ccc(/C=C2\C=Cc3ccccc32)cc1Cl,x,x,0,x
SMILES,TRPML1 blocker,TRHR enhancer,TRPML1 agonist,TRHR ag
CC1CC(C)(C)N(C(=O)CN2C(=O)c3ccccc3C2=O)c2ccccc21 (stereo not given),-15,-10,94*,18
Cc1cc(C)c2c(c1)-c1c(ssc1=S)C(C)(C)N2C(=O)CN1C(=O)c2ccccc2C1=O,u,-4,67*,0
O=[S+]([O-])(NC[C@H]1CCC[C@H](CN[S+](=O)([O-])c2c(F)cccc2F)C1)c1ccc2c(c1)OCCO2,x,7,x,1
CCc1sc(C(=O)NCCCn2ccnc2)cc1Br,15,31*,1,-2
COc1cc2nc(N3CCCN(C)CC3)nc(Nc3ccncc3)c2cc1OC,x,x,0,x
N#Cc1ccc(/C=C2\C=Cc3ccccc32)cc1,x,x,0,x
CN(C)c1ccc(/C=C/c2cc(Cl)nc3ccccc23)cc1,x,x,0,x
Nc1ccc2c(c1)C=C/C2=C\c1ccccc1,x,x,0,x
